Bioassay records as filed in PubChem BioAssay.
S2 tox = viability counter-screen for ATXN expression inhibitors; S2 cells (HEK-293 line with an ATXN2-luciferase reporter) viability, CellTiter-Fluor protease fluorescence, 24 h; Potency, µM (titrated, usually from 56.7 µM), most hits filed as cytotoxic; actives 0.49% (n = 400,000); also: potency is read from the fitted curve at half-maximal effect; nearly all actives have a fitted effect of over 40% in size
IL-1B inflam inh = inhibitors of inflammasome signaling (IL-1 beta secretion); THP-1 LPS/ATP IL-1B secretion, AlphaLISA, 16 h; stronger effect = lower value; activity change, % at 57.5 µM; actives 4.7% (n = 360,000); AID 743279; in the data active = activity change below about -50%; inconclusive = mostly about -30% to -49%; also: % is scaled to controls: 0 for no effect and ±100 for the full control effect
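Secreted IL-1B measured by AlphaLISA bead assay after 16 h compound exposure of THP-1 cells; compounds (final up to 57.5 uM) added 1 h before LPS (250 ng/mL) and ATP (1.25 mM) stimulation; lower signal means less secretion.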
USP2a block = USP2a (human) protease inhibition; USP2 core, Ub-CHOP2 coupled fluorogenic reporter, 485/531; Potency, µM (titrated, usually from 38.3 µM), for inactives: top-dose activity change, negative = inhibition, hits mostly inhibitors; actives 0.01% (n = 330,000);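 also: potency is read from the fitted curve at half-maximal effect; plate controls were DMSO wells for no effect and full inhibition by NEM control for full effect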
Target sequence (O75604 whole entry, looked up): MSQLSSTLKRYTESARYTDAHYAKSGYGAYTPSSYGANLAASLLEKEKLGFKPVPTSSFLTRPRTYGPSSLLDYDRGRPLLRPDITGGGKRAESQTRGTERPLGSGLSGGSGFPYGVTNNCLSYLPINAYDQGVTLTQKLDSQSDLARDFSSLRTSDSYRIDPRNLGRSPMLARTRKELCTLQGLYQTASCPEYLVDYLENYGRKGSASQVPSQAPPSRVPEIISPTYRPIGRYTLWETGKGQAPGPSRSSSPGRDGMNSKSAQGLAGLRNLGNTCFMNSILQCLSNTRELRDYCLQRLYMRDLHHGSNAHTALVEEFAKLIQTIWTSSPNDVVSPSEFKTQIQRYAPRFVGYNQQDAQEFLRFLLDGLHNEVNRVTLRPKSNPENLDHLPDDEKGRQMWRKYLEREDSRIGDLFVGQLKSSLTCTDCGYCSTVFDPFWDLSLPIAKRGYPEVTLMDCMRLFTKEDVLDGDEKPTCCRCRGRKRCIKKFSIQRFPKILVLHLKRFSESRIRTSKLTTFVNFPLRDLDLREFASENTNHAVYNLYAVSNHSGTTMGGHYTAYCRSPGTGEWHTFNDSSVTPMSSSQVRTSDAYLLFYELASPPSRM
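Cell-free coupled assay: 10nM USP2 core preincubated 30min RT with compound in Tris-HCl pH 8.0/CaCl2/CHAPS buffer, then 25nM Ub-CHOP2 and 25nM reporter substrate; fluorescence (Ex 485/Em 531) read after 60min RT, normalized to NEM inhibition, concentration-response curves fitted.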
ATXN2 expr inh = reduces ATXN2 reporter expression in HEK-293 cells; HEK-293 ATXN2-luciferase reporter, luminescence, 24 h; actives 0.72% (n = 360,000); Potency, µM (highest dose often 57 µM), without a hit: at the highest dose activity change, negative = inhibition, usual class: inhibitors; AID 1745845; also: potency is read from the fitted curve at half-maximal effect; % is scaled to controls: 0 for no effect and ±100 for the full control effect; nearly all actives have a fitted effect of over 55% in size
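qHTS (up to 57 uM final) was run with 24 h compound exposure of reporter cells at 37 °C. Each well was multiplexed: SteadyGlo luminescence measured ATXN2-luciferase expression after a fluorogenic Gly-Phe-AFC viability readout (25 uM final).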
USP1 inh = inhibitors of human USP1/UAF1 deubiquitinase; O94782; recombinant USP1/UAF1, Ub-Rhodamine cleavage fluorescence; Potency, µM (top dose mostly 57.1 µM), inactives show at the top dose activity change, negative = inhibition, usual class: inhibitors; actives 0.23% (n = 390,000); AID 743255; also: potency is read from the fitted curve at half-maximal effect; % is scaled to controls: 0 for no effect and ±100 for the full control effect; nearly all actives have a fitted effect of over 60% in size
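Step one: compound is pinned into 1nM USP1/UAF1 in HEPES pH 7.8 buffer with TCEP. Step two: 15 min room-temperature incubation. Step three: Ub-Rho (150nM final) starts cleavage, tracked by fluorescence over six one-minute reads.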
Active calls of the source: *; i = inactive; ? = inconclusive; . = no result given. A selection: hits, their analogues and other compounds. The true share with any hit is near 4.8%. Unless noted, calls follow the shape of the dose curve; as a rule, active = well fitted curve in the direction sought with a large enough effect; inconclusive = small, poorly fitted or top-dose-only effect, or another doubt; inactive = no such curve, though single readings can be large; an effect the other way counts as inactive or inconclusive.

SMILES | S2 tox | IL-1B inflam inh | USP2a block | ATXN2 expr inh | USP1 inh
O=C(c1cc(-c2ccc(O)cc2)on1)N1CCN(c2ccccc2)CC1 | ? | -54.1* | -1.1% | 18.1% | -8.0%
CCC1Nc2ncnc(N3CCc4ccccc4C3)c2N(Cc2ccc(Br)cc2)C1=O (centres undefined) | ? | -94.9* | . | ? | .
O=C(OCC(=O)N1CCc2ccccc21)c1cc(S(=O)(=O)N2CCOCC2)ccc1F | i | -20.0 | 2.2% | 0.0% | -7.0%
CCCCN1CC(COC)Oc2cccc(F)c2S1(=O)=O (centres undefined) | i | 12.3 | . | 4.3% | -17.4%
O=C(NCc1ccccn1)c1cnn(-c2nccc(-c3ccccc3F)n2)c1C1CC1 | i | . | . | . | .
CCCCNC(=NCc1cccc(C(F)(F)F)c1)Nc1ccccc1 | i | -83.0* | -0.9% | ? | -17.6%
O=C(Nc1cnn(C23CC4CC(CC(C4)C2)C3)c1)c1cnn2c(C(F)(F)F)cc(-c3ccco3)nc12 | ? | -79.6* | 0.2% | 22.4µM* | -7.0%
COc1cc(OC)nc(Nc2nc(C(N)c3ccccc3Cl)cs2)n1 (centres undefined) | ? | . | . | -17.6% | .
O=C(Oc1ccc(-c2nnco2)cc1)c1ccc(Br)o1 | i | 0.3 | 0.7% | -1.9% | 0.9%
CCCCN(C(=O)c1cc(S(=O)(=O)N2CCOCC2)ccc1N1CCOCC1)c1ccccc1 | i | -13.8 | . | . | 8.1%
Cc1ccc(NC(=O)Cc2nc(COC(=O)c3c(F)cccc3Cl)cs2)cc1 | i | -59.0* | 3.3% | 4.0% | -11.0%
Cc1oc2ccc(O)c(CN3CCCCCC3)c2c1C(=O)Nc1cccc(C(F)(F)F)c1 | . | . | . | . | 4.9%
Cc1ccccc1C(=O)N1CCC(C(=O)Nc2cc(C(F)(F)F)ccc2N2CCCC2)CC1 | ? | -4.9 | -0.9% | 4.0% | -14.3%
Fc1ccc(CNC(=S)NC2CCCC2)cc1 | i | -142.2* | -1.1% | . | -15.1%
Cc1ccc(S(=O)(=O)N2CCN(C(=O)CSc3ccc(Cl)cc3)CC2)cc1 | ? | -60.7* | 1.4% | -34.9% | -5.1%
Cc1ccc(C(=O)NCCN2C3=NC[C@H](Cc4ccc(O)cc4)N3C[C@H]2Cc2ccc(O)cc2)cc1Br | i | 3.2 | 0.0% | 9.9% | ?
Cc1ccc(S(=O)(=O)Cc2cc(F)c([N+](=O)[O-])cc2[N+](=O)[O-])cc1 | ? | -92.4* | -0.8% | ? | -22.4%
Cn1c(N)c(C(=O)COC(=O)c2cc(S(=O)(=O)N3CCOCC3)ccc2F)c(=O)n(C)c1=O | ? | -105.5* | 2.2% | ? | -15.8%
CCCC(=O)NC(c1ccccc1OC)c1ccc2cccnc2c1O (centres undefined) | i | 140.0 | -0.2% | ? | -4.8%
O=C(NCCOc1ccc(F)cc1)C1CCC(=O)N(CCc2ccccn2)C1 (centres undefined) | i | 19.0 | 1.9% | -3.4% | -13.6%
NS(=O)(=O)c1ccc(Sc2ccc3ccccc3c2)nc1 | i | -88.2* | -5.3% | -22.5% | -8.9%
COc1ccc2c(c1)c1c(c(=O)n(Cc3ccccc3)c(=O)n1Cc1ccccc1Cl)n2C | i | . | . | 15.6% | -8.4%
Cc1cc(C(=O)COC(=O)c2ccc(O)cc2)c(C)n1Cc1ccco1 | i | 2.6 | 1.4% | 86.1% | -10.3%
O=C(Cc1cccs1)N1CCN=C1SCc1ccc(Br)cc1 | i | -101.5* | 0.9% | -20.0% | -20.7%
CCNc1ccc(Br)cc(C(=O)/C=C/c2ccccc2Cl)c1=O | ? | -104.3* | . | 20µM* | 28.2µM*
SMILES | S2 tox | IL-1B inflam inh | USP2a block | ATXN2 expr inh | USP1 inh
O=C(Cn1cnc2c(nnn2Cc2ccccc2F)c1=O)NCC1CCCO1 (centres undefined) | i | -12.1 | 0.8% | 4.6% | 4.8%
CCn1c2ccccc2c2cc(CN3CCN(Cc4cc(OC)ccc4O)CC3)ccc21 | i | -83.7* | 2.0% | -24.3% | -7.5%
CC(C)CCN1C(=O)c2ccccc2C1c1nnnn1C(C)C (centres undefined) | i | 0.0 | . | 13.3% | .
CN(C)c1ccc(/C=C2\CCCCC2=O)cc1 | i | -20.4 | 1.7% | 21.2% | -8.7%
Cc1ccc(S(=O)(=O)c2nnn3c2nc(NCc2cccs2)c2sccc23)cc1C | . | . | . | . | -16.6%
CCCCC(=O)Oc1c(S(=O)(=O)c2ccccc2)c(C)nn1C(C)(C)C | i | -77.2* | 4.4% | -26.2% | -9.8%
Cc1ccc(CSC2=NCCN2C(=O)c2ccc([N+](=O)[O-])cc2)cc1 | i | 33.9 | -0.7% | -14.3% | -15.6%
C/C(=N\NC(=O)c1ccc(Cl)c(Cl)c1)c1ccccn1 | ? | -103.4* | 0.7% | ? | -11.6%
CCOc1cc(C(=O)Nc2ccc(S(=O)(=O)NC3=NCCCCC3)cc2)cc(Br)c1OC | i | -57.8* | 0.7% | 4.2% | -14.3%
CCOC(=O)c1c(C)[nH]c(C(C)=O)c1C | i | 28.0 | 1.0% | 2.4% | 1.5%
Cc1ccc(C2=N/C(=C\N3CCCCC3)C(=O)O2)cc1 | i | -63.4* | -6.6% | 48.2% | -8.4%
CC1=C(CO)C(=O)O[C@@H]([C@@H](C)[C@H]2CC[C@H]3[C@@H]4C[C@H]5O[C@]56[C@@H](O)C=CC(=O)[C@]6(C)[C@@H]4CC[C@]23C)C1 | . | . | . | 3.06µM* | .
COC(=O)c1ccc(COc2ccccc2/C=N/Nc2cccc(C(=O)O)c2)cc1 | i | 15.5 | 3.1% | 21.9% | ?
CCCCCCCCCCCCCCCC(=O)O[C@@H]1CC(C)=C(/C=C/C(C)=C/C=C/C(C)=C/C=C/C=C(C)/C=C/C=C(C)/C=C/C2=C(C)C[C@@H](OC(=O)CCCCCCCCCCCCCCC)CC2(C)C)C(C)(C)C1 | i | . | . | . | .
CCN(CC)CCNC(=O)c1ccc(NC(=O)c2ccccc2-c2ccc(C(F)(F)F)cc2)cc1 | i | -66.9* | -1.0% | ? | -14.4%
O=C(CCl)Nc1c(C(=O)Nc2ccc3c(c2)OCCO3)oc2ccccc12 | ? | -98.6* | 4.3% | -33.4% | -13.6%
O=C(CNC(=O)c1ccc(Cl)cc1Cl)OCc1cn2cc(Br)ccc2n1 | i | 29.3 | 0.9% | 10.0% | -14.7%
CC1(C(=O)NCc2cccc3ccccc23)CCN1C(=O)C1(c2ccccc2)CCCC1 (centres undefined) | i | -51.6* | . | -17.6% | .
Cc1ccc(C(=O)NC(=C(Cl)Cl)S(=O)(=O)c2ccc(C)cc2)cc1 | i | -103.9* | 3.3% | -33.5% | -2.6%
CC(=O)Nc1ccc(Nc2nc3c(S(=O)(=O)c4cccc(Cl)c4)nnn3c3ccsc23)cc1 | i | . | . | 6.5% | 1.9%
O=C(CN1C(=O)/C(=C/c2ccc(C(F)(F)F)cc2)Sc2ccccc21)NCCCN1CCOCC1 | i | ? | -0.5% | -20.2% | -24.0%
C/C=C(\C)C(=O)NCCN1C2=NC[C@H](Cc3ccccc3)N2C[C@H]1Cc1ccc(O)cc1 | i | -17.7 | -1.2% | -3.4% | ?
NC(=O)c1ccc(-c2nnc(Nc3ccc(S(N)(=O)=O)cc3)c3ccccc23)cc1 | i | 22.2 | -2.2% | 29.0% | -19.1%
CCOC(=O)c1ccc(N2C(=O)c3n[nH]c(-c4cccs4)c3C2c2ccc(CC)cc2)cc1 (centres undefined) | . | . | . | . | -24.1%
Cc1ccc2c(c1)c1c3n2CCN=C3CCC1 | i | -95.8* | 0.3% | -17.0% | -0.7%
